Compounds without any hit were thinned out: in the full panel of roughly 83,000, 20% have a hit.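 Testing used 96-well plates and a 48-hour single-concentration exposure. Example: -40 means 40% of the starting cells died.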 A number with no mark means an inactive call. Calls of active or inactive are those of the source.
Tested on: BT-549 breast
Experiment: NCI-60 one-dose screen, 48 h (100 = growth as untreated, 0 = no growth, -100 = all killed)
Conditions: 10 µM unless noted
Experimental: Growth inhibition of the BT-549 human tumor cell line is measured as a screen for anti-cancer activity. Cells are grown in 96 well plates and exposed to the test compound for 48 hours. Compounds are tested at a single concentration, which is 10^-5 M for most compounds. The reported endpoint is percent growth (GI% or GIPRCNT), where numbers from 0 - 100% represent growth inhibition, and numbers from -100% - 0 represent cell death. For example, a value of 40 represents 60% growth inhibition. A value of 0 means no net growth occurred over the course of the experiment. A value of -40 indicates 40% of cells at the beginning of the experiment died by the end of the experiment. A value of -100 means all cells are dead at the end of the experiment.
NCI-60 Human Tumor Cell Lines Screen was performed using the standard one-dose NCI protocol, which is described in more detail at https://dtp.cancer.gov/discovery_development/nci-60/default.htm.
Compounds with GIPRCNT values below 10 were considered active. Activity score was based on GIPRCNT using the following formula: […]
Score is 0 for GIPRCNT values of 100 or above, 50 for GIPRCNT values of 0, and 100 for GIPRCNT values of -100.

**Q.** With COc1nc2ccc(C)cc2cc1-c1nc2c(cnn2-c2ccc(Br)cc2)c(=O)[nH]1 as the molecule, how does the growth read?
**A.** 91.2%

**Q.** How did the growth turn out when CCCCCCn1c(-c2ccc(C(=O)O/N=C(\N)c3ccc4c(c3)OCO4)cc2)nc(-c2ccccc2)c1-c1ccccc1 was run?
**A.** 43.5%

**Q.** Which growth does the source give for CCOC(=O)c1cn2ncnc(Oc3ccc(NC(=O)NCCN(C)C)c(Cl)c3)c2c1C here?
**A.** 77.8%

**Q.** With O=c1c2cc(F)ccc2sc2c(N3CCNCC3)nc3ccc(F)cc3c12 as the molecule, how does the growth read?
**A.** 79.8%

**Q.** With Nc1nc(Cl)cc(=O)n1Cc1ccccc1 as the molecule, how does the growth read?
**A.** 102%

**Q.** Which growth does the source give for NCCCNc1nc2ccccc2c2c(=O)c3cc(OC(F)(F)F)ccc3sc12 here?
**A.** 93.1%

**Q.** Which growth does the source give for Cc1ccccc1C(=O)NN here?
**A.** 106%

**Q.** COc1cc(C(=O)c2cc(C)c3[nH]c4ccc(C)cc4c3c2C)cc(OC)c1OC was tested. Which growth did it give?
**A.** 14.5%

**Q.** With O=c1c2cc(F)ccc2sc2c(N3CCCCC3)nc3ccccc3c12 as the molecule, how does the growth read?
**A.** 90.3%

**Q.** CC1=C(SCCC(=O)OC(C[Se]C2=C(C)C(=O)c3ccccc3C2=O)C(=O)NC(C)(C)C)C(=O)c2ccccc2C1=O (stereo not given) was tested. Which growth did it give?
**A.** -96.2% (active)

**Q.** With CCc1ccccc1-n1c(N)c(C#N)c(-c2ccc(Cl)cc2)c(C#N)c1=O as the molecule, how does the growth read?
**A.** 173%

**Q.** How did the growth turn out when N#Cc1cccc(NC(=O)c2cc(-c3ccc(F)cc3F)ccc2O)c1 was run?
**A.** 5.92% (active)

**Q.** Which growth does the source give for O=C1NC(=O)C(Cn2cnc3ccccc32)N1 (stereo not given) here?
**A.** 110%

**Q.** CCCCCCCNC(=O)CCCNc1ncnc2c1ncn2-c1cccc(C(C)O)c1 (stereo not given) was tested. Which growth did it give?
**A.** 93.5%

**Q.** Which growth does the source give for CCCCCCCCCCCCCCCCCCOc1ccccc1CCCOP(=O)(O)OCC[N+](C)(C)C here?
**A.** 77.4%

**Q.** For O=CN(SSN(C=O)C1CCCCC1)C1CCCCC1, which growth is on record?
**A.** 137%

**Q.** Which growth does the source give for C#Cc1cccc(NC(=O)c2ccc(NC(=O)C=C)cc2)c1 here?
**A.** 77% [8.25 µM]

**Q.** With O=c1c2cccc(F)c2sc2c(NCCCNCCO)nc3ccccc3c12 as the molecule, how does the growth read?
**A.** 72.6%

**Q.** For COc1cc2cc(Oc3ccc(NC(=O)Nc4ccc(Cl)c(C(F)(F)F)c4)cc3)c(C)nc2cc1OCCN1CCOCC1, which growth is on record?
**A.** 48.6%

**Q.** How did the growth turn out when C=C(C)C1CCC2(C)OC2C1 (stereo not given) was run?
**A.** 99.3%

**Q.** With COc1ccc2nc(NCCCNCCO)c3sc4ccc(F)cc4c(=O)c3c2c1 as the molecule, how does the growth read?
**A.** 91.6%

**Q.** Which growth does the source give for O=C(O)c1cn(C2CC2)c2cc(N3CCN(C(=O)Nc4nc(-c5ccccc5)cs4)CC3)c(F)cc2c1=O here?
**A.** 10.3%

**Q.** Which growth does the source give for CN1CCN(c2ccc(-c3ccc4ncc(C#N)c(Nc5ccc(F)c(Cl)c5)c4c3)cn2)CC1 here?
**A.** 60.3%

**Q.** How did the growth turn out when O=c1c2cc(F)cc(Cl)c2sc2c(NCCCNCCO)nc3ccccc3c12 was run?
**A.** 82.4%

**Q.** How did the growth turn out when Cc1ccc(C2CC(c3ccc(Nc4ccnc5cc(Cl)ccc45)cc3)=NN2C=O)cc1 (stereo not given) was run?
**A.** 56.8%

**Q.** With CCN1C(=O)N(CC)C2Nn3c(s/c(=C4\C(=O)N(CCC(C)C)c5ccccc54)c3=O)=NC21 (stereo not given) as the molecule, how does the growth read?
**A.** 99.6%

**Q.** Cc1nc2ccccc2c(/C=C/c2ccc(Cl)cc2)c1C(=O)/C=C/c1ccc(C(F)(F)F)cc1 was tested. Which growth did it give?
**A.** -51.7% (active)

**Q.** For COc1ccc(OC)c(/C=C/C(=O)N/N=C/c2ccc(Cl)cc2)c1, which growth is on record?
**A.** 63.5%

**Q.** How did the growth turn out when Cc1nc2cnc(N)c(C#Cc3cncc(C(=O)Nc4ccc(CN5CCN(C)CC5)c(C(F)(F)F)c4)c3)c2nc1C was run?
**A.** 35.6%

**Q.** Which growth does the source give for CCCSc1nc2ccc(C)cc2cc1/C=[N+](\[O-])c1ccccc1 here?
**A.** 42.1%

**Q.** Which growth does the source give for CN1C(=O)CNC(=O)[C@H](NC(=O)c2nc3ccccc3cc2O)CSSC[C@H]1C(=O)NCCCc1nc2ccccc2cc1O here?
**A.** 75.8%

**Q.** COc1cc(C)c(Cc2cnc(N)nc2N)cc1OC was tested. Which growth did it give?
**A.** 95.4%

**Q.** With COc1ccc(NC2=C(Br)C(=O)C(C)=C(C)C2=O)cc1 as the molecule, how does the growth read?
**A.** 101%

**Q.** C=C1C(=O)O[C@H]2[C@H]1CC/C(COC(=O)CCC(=O)NCCOCCOCC(=O)Nc1ccc(OC)c(C(N)=O)c1O)=C\CC[C@@]1(C)O[C@@H]21 was tested. Which growth did it give?
**A.** 85.9%

**Q.** Which growth does the source give for C=CCc1cc(C)ccc1NC(C(=O)NCC(=O)OC)c1ccccc1 (stereo not given) here?
**A.** 93.7%

**Q.** With COc1ccc(-c2cc3c4c(nc5ccccc5c4c2)CC(c2cc(OC)c(OC)c(OC)c2)O3)cc1 (stereo not given) as the molecule, how does the growth read?
**A.** 64.6%

**Q.** With FC(F)(F)c1cc(Nc2ccc3c(OCCCN4CCOCC4)cccc3n2)ccc1Cl as the molecule, how does the growth read?
**A.** 62.1%

**Q.** Which growth does the source give for Cc1nc2nc(SCC(=O)O)[nH]c2c(=O)[nH]1 here?
**A.** 97.2%

**Q.** Which growth does the source give for CC1(C)C2CC1C1(/C=N/NC(N)=S)C(C2)C(C#N)(C#N)C1(C#N)C#N (stereo not given) here?
**A.** 96.3%

**Q.** Which growth does the source give for COc1ccc(S(=O)(=O)n2c3ccccc3n3ncc(-c4nnc(C)o4)c23)cc1 here?
**A.** 49.5%

Reference: PubChem BioAssay (NCI)
